Several values for one entry are separate records, joined by “and”; a condition that tells them apart may be missing. Equal entries are not always repeated. Hit rate of the full screen: of about 5,500 compounds, about 2,000 (36%) were called active. Another 18% or so got no clear call; they are omitted. No stated cut-off is given here; in the data, active means normalized growth mostly below about 0.91 (no sharp cut-off); inconclusive means no clear call, values can overlap the other calls; inactive means mostly above about 0.92. The list shows a part of the results.
Experiment: chemical genetic growth profiling, strain panel (AID 1159580);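 further: tested at 20 µM; growth read once vehicle control cultures reached saturation at 30 °C; 1 = growth at the plate median or of vehicle wells; lower values mean less growth of the strain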
Settings: growth OD
[1] = S. cerevisiae deletion strains, locus YBR021W, strain FUR4, active compounds read low
[2] = S. cerevisiae deletion strains, locus YBR229C, strain ROT2, active compounds read low
[3] = S. cerevisiae deletion strains, locus YCL029C, strain bik1, active compounds read low
[4] = S. cerevisiae deletion strains, locus YDL035C, strain GPR1, active compounds read low
[5] = S. cerevisiae deletion strains, locus YDL074C, strain BRE1, active compounds read low
[6] = S. cerevisiae deletion strains, locus YDL101C, strain DUN1, active compounds read low
[7] = S. cerevisiae deletion strains, locus YDL134C, strain PPH21, active compounds read low
[8] = S. cerevisiae deletion strains, locus YDL185W, strain tfp1, active compounds read low
[9] = S. cerevisiae deletion strains, locus YDL192W, strain arf1, active compounds read low
[10] = S. cerevisiae deletion strains, locus YDR101C, strain arx1, active compounds read low
[11] = S. cerevisiae deletion strains, locus YDR162C, strain NBP2, active compounds read low
[12] = S. cerevisiae deletion strains, locus YDR318W, strain mcm21, active compounds read low
[13] = S. cerevisiae deletion strains, locus YDR388W, active compounds read low
[14] = S. cerevisiae deletion strains, locus YDR502C, strain sam2, active compounds read low
[15] = S. cerevisiae deletion strains, locus YER110C, active compounds read low
[16] = S. cerevisiae deletion strains, locus YER155C, strain BEM2, active compounds read low
[17] = S. cerevisiae deletion strains, locus YER167W, strain BCK2, active compounds read low
[18] = S. cerevisiae deletion strains, locus YGL078C, strain dbp3, active compounds read low
[19] = S. cerevisiae deletion strains, locus YGL086W, strain mad1, active compounds read low
[20] = S. cerevisiae deletion strains, locus YGL248W, strain PDE1, active compounds read low
[21] = S. cerevisiae deletion strains, locus YGR135W, strain pre9, active compounds read low
[22] = S. cerevisiae deletion strains, locus YGR252W, strain gcn5, active compounds read low
[23] = S. cerevisiae deletion strains, locus YHR030C, strain SLT2, active compounds read low
[24] = S. cerevisiae deletion strains, locus YHR079C, strain IRE1 (second series), active compounds read low
[25] = S. cerevisiae deletion strains, locus YHR094C, strain hxt1, active compounds read low
[26] = S. cerevisiae deletion strains, locus YHR129C, strain ARP1, active compounds read low
[27] = S. cerevisiae deletion strains, locus YHR200W, strain rpn10, active compounds read low
[28] = S. cerevisiae deletion strains, locus YIL066C, strain RNR3, active compounds read low
[29] = S. cerevisiae deletion strains, locus YIL073C, strain SPO22, active compounds read low
[30] = S. cerevisiae deletion strains, locus YIL125W, strain kgd1, active compounds read low
[31] = S. cerevisiae deletion strains, locus YIR030C, strain dcg1, active compounds read low
[32] = S. cerevisiae deletion strains, locus YJL095W, strain BCK1, active compounds read low
[33] = S. cerevisiae deletion strains, locus YJL134W, strain LCB3, active compounds read low
[34] = S. cerevisiae deletion strains, locus YJL168C, strain set2, active compounds read low
[35] = S. cerevisiae deletion strains, locus YJL187C, strain SWE1 (second series), active compounds read low
[36] = S. cerevisiae deletion strains, locus YJR043C, strain POL32, active compounds read low
[37] = S. cerevisiae deletion strains, locus YJR075W, strain HOC1, active compounds read low
[38] = S. cerevisiae deletion strains, locus YKL009W, strain mrt4, active compounds read low
[39] = S. cerevisiae deletion strains, locus YKL068W, active compounds read low
[40] = S. cerevisiae deletion strains, locus YKL085W, strain MDH1 (second series), active compounds read low
[41] = S. cerevisiae deletion strains, locus YKL085W, strain MDH1, active compounds read low
[42] = S. cerevisiae deletion strains, locus YKL190W, strain CNB1, active compounds read low
[43] = S. cerevisiae deletion strains, locus YKR001C, strain vps1, active compounds read low
[44] = S. cerevisiae deletion strains, locus YLR039C, strain RIC1, active compounds read low
[45] = S. cerevisiae deletion strains, locus YLR058C, strain SHM2, active compounds read low
[46] = S. cerevisiae deletion strains, locus YLR102C, strain apc9, active compounds read low
[47] = S. cerevisiae deletion strains, locus YLR268W, strain sec22, active compounds read low
[48] = S. cerevisiae deletion strains, locus YLR330W, strain CHS5, active compounds read low
[49] = S. cerevisiae deletion strains, locus YLR371W, strain rom2, active compounds read low
[50] = S. cerevisiae deletion strains, locus YLR418C, strain cdc73, active compounds read low
[51] = S. cerevisiae deletion strains, locus YML016C, strain PPZ1, active compounds read low
[52] = S. cerevisiae deletion strains, locus YML032C, strain rad52, active compounds read low
[53] = S. cerevisiae deletion strains, locus YML124C, strain tub3, active compounds read low
[54] = S. cerevisiae deletion strains, locus YMR078C, strain ctf18, active compounds read low
[55] = S. cerevisiae deletion strains, locus YMR223W, strain ubp8, active compounds read low
[56] = S. cerevisiae deletion strains, locus YMR307W, strain GAS1, active compounds read low
[57] = S. cerevisiae deletion strains, locus YNL067W, strain RPL9B, active compounds read low
[58] = S. cerevisiae deletion strains, locus YNL153C, strain GIM3, active compounds read low
[59] = S. cerevisiae deletion strains, locus YNL233W, strain BNI4, active compounds read low
[60] = S. cerevisiae deletion strains, locus YNL250W, strain rad50, active compounds read low
[61] = S. cerevisiae deletion strains, locus YNL271C, strain bni1, active compounds read low
[62] = S. cerevisiae deletion strains, locus YNL298W, strain CLA4, active compounds read low
[63] = S. cerevisiae deletion strains, locus YNL307C, strain MCK1, active compounds read low
[64] = S. cerevisiae deletion strains, locus YNR052C, strain pop2, active compounds read low
[65] = S. cerevisiae deletion strains, locus YOL006C, strain TOP1, active compounds read low
[66] = S. cerevisiae deletion strains, locus YOL012C, strain htz1
[67] = S. cerevisiae deletion strains, locus YOL147C, strain pex11, active compounds read low
[68] = S. cerevisiae deletion strains, locus YOR061W, strain CKA2, active compounds read low
[69] = S. cerevisiae deletion strains, locus YOR069W, strain VPS5, active compounds read low
[70] = S. cerevisiae deletion strains, locus YOR136W, strain idh2, active compounds read low
[71] = S. cerevisiae deletion strains, locus YOR144C, strain elg1, active compounds read low
[72] = S. cerevisiae deletion strains, locus YOR184W, strain ser1, active compounds read low
[73] = S. cerevisiae deletion strains, locus YOR316C, strain cot1, active compounds read low
[74] = S. cerevisiae deletion strains, locus YPR119W, strain clb2, active compounds read low
[75] = S. cerevisiae deletion strains, locus YPR141C, strain kar3, active compounds read low
[76] = S. cerevisiae deletion strains, locus YPR163C, strain tif3, active compounds read low
[77] = S. cerevisiae deletion strains, locus YPR167C, strain met16, active compounds read low
[78] = S. cerevisiae deletion strains, strain wtn01, active compounds read low

Measured: normalized growth

C[C@@H]1OC(O[C@H]2[C@H](O)[C@@H](O)[C@H](OC[C@H]3O[C@@H](OC(=O)[C@]45CCC(C)(C)CC4C4=CCC6[C@@]7(C)CC[C@H](OC8OC[C@H](O)[C@H](O)[C@H]8OC8O[C@@H](C)[C@H](O)[C@@H](O)[C@H]8O)[C@@](C)(CO)C7CC[C@@]6(C)[C@]4(C)CC5)[C@H](O)[C@@H](O)[C@@H]3O)O[C@@H]2CO)[C@H](O)[C@H](O)[C@H]1O (some centres not stated)
inactive: [1] 0.991 | [2] 0.987 | [3] 0.985 | [4] 1 | [5] 0.99 | [6] 0.992 | [7] 1.02 | [8] 0.97 | [9] 0.985 | [10] 0.995 | S. cerevisiae deletion strains, locus YDR150W, strain NUM1, active compounds read low 0.998 | [11] 1.02 | [12] 0.993 | [13] 0.986 | [14] 0.99 | S. cerevisiae deletion strains, locus YEL061C, strain CIN8, active compounds read low 0.993 | [15] 0.986 | [16] 0.989 | [17] 1 | [18] 0.985 | [19] 1.01 | [20] 0.991 | [21] 0.993 | S. cerevisiae deletion strains, locus YGR229C, strain SMI1, active compounds read low 1.01 | [22] 0.987 | [23] 0.997 and 1.02 | [24] 0.993 | S. cerevisiae deletion strains, locus YHR079C, strain IRE1, active compounds read low 1.01 | [25] 0.996 | [26] 0.99 | [27] 0.997 | [28] 1 | [29] 0.993 | [30] 0.983 | [31] 1 | [32] 1.01 and 0.985 | [33] 0.991 | [34] 0.991 | [35] 0.997 | [36] 1.02 | S. cerevisiae deletion strains, locus YJR066W, strain TOR1, active compounds read low 0.967 | [37] 1.02 | [38] 0.968 | [39] 0.98 | [40] 1 | [41] 1 | [42] 0.995 | [43] 0.984 | [44] 1.04 | [45] 0.988 | [46] 0.993 | S. cerevisiae deletion strains, locus YLR113W, strain HOG1, active compounds read low 0.992 | S. cerevisiae deletion strains, locus YLR262C, strain YPT6, active compounds read low 1.03 | [47] 0.992 | [48] 0.989 | S. cerevisiae deletion strains, locus YLR342W, strain FKS1 (second series), active compounds read low 1.01 | [49] 0.986 | [50] 0.992 | [51] 0.987 | [52] 0.986 | [53] 0.991 | [54] 0.985 | [55] 0.98 | S. cerevisiae deletion strains, locus YMR263W, strain SAP30, active compounds read low 1.01 | [56] 1.06 | [57] 1.01 | S. cerevisiae deletion strains, locus YNL128W, strain TEP1, active compounds read low 0.994 | [58] 1.02 | S. cerevisiae deletion strains, locus YNL183C, strain NPR1, active compounds read low 0.983 | [59] 1 | [60] 0.971 | [61] 0.987 | [62] 0.993 | [63] 0.989 | [64] 0.978 | [65] 0.946 | [66] 0.966 | [67] 0.997 | [68] 0.984 | [69] 0.991 | [70] 0.979 | [71] 0.997 | [72] 1.01 | S. cerevisiae deletion strains, locus YOR231W, strain MKK1, active compounds read low 0.983 | [73] 0.983 | S. cerevisiae deletion strains, locus YPL055C, strain LGE1, active compounds read low 1.02 | S. cerevisiae deletion strains, locus YPL241C, strain CIN2, active compounds read low 0.997 | S. cerevisiae deletion strains, locus YPL256C, strain CLN2, active compounds read low 1.04 | [74] 0.991 | [75] 0.982 | [76] 0.994 | [77] 0.985 | [78] 1 | S. cerevisiae strains, strain wild type, active compounds read low 0.994

CC(=O)OC1CC[C@@]2(C)C(CC[C@]3(C)C2CCC2C4CC(C)(C)CCC4(C(=O)O)CC[C@]23C)C1(C)C (some centres not stated)
inactive: [1] 1.02 | [2] 0.998 | [3] 0.968 | [4] 1.06 | [5] 1.05 | [6] 0.985 | [7] 1.03 | [8] 0.934 | [9] 1.01 | [10] 1.02 | [11] 1.01 | [12] 0.993 | [13] 0.975 | [14] 0.999 | [15] 0.971 | [16] 0.985 | [17] 0.998 | [18] 0.974 | [19] 1.01 | [20] 1.04 | [21] 0.972 | [22] 1.05 | [23] 1.01 | [24] 0.975 | [25] 0.978 | [26] 1.03 | [27] 0.999 | [28] 1.01 | [29] 0.986 | [30] 0.979 | [31] 0.974 | [32] 1.03 | [33] 0.994 | [34] 0.977 | [35] 1.01 | [36] 1.07 | [37] 1 | [38] 0.966 | [39] 1.02 | [40] 1.01 | [41] 1.01 | [42] 0.996 | [43] 1.01 | [44] 1.11 | [45] 1.02 | [46] 0.973 | [47] 0.998 | [48] 0.996 | [49] 0.968 | [50] 1.02 | [51] 1 | [52] 0.987 | [53] 0.991 | [54] 0.968 | [55] 0.976 | [56] 1.25 | [57] 0.989 | [58] 0.998 | [59] 1.03 | [60] 0.92 | [61] 0.995 | [62] 0.992 | [63] 1.01 | [64] 0.992 | [65] 1.25 | [66] 1.01 | [67] 0.979 | [68] 1 | [69] 1 | [70] 0.983 | [71] 0.989 | [72] 1.08 | [73] 0.964 | [74] 0.951 | [75] 0.975 | [76] 0.985 | [77] 0.99 | [78] 1.01

— PubChem BioAssay AID1159580 (chemical genetic matrix, 2015)
